Results published in ChEMBL document CHEMBL1961873, “Compounds: GSK PKIS; Assays: Nanosyn kinase panel” (2012).
“And” between values parts separate entries of the source, which are not always exact repeats. Equal entries are not always repeated.

Molecular target: Maternal embryonic leucine zipper kinase (Homo sapiens) (UniProt Q14680)
Conditions: at 1 µM
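Also: each value is the mean inhibition of MELK.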

Sequence of Maternal embryonic leucine zipper kinase (Homo sapiens) (Q14680 whole entry, looked up): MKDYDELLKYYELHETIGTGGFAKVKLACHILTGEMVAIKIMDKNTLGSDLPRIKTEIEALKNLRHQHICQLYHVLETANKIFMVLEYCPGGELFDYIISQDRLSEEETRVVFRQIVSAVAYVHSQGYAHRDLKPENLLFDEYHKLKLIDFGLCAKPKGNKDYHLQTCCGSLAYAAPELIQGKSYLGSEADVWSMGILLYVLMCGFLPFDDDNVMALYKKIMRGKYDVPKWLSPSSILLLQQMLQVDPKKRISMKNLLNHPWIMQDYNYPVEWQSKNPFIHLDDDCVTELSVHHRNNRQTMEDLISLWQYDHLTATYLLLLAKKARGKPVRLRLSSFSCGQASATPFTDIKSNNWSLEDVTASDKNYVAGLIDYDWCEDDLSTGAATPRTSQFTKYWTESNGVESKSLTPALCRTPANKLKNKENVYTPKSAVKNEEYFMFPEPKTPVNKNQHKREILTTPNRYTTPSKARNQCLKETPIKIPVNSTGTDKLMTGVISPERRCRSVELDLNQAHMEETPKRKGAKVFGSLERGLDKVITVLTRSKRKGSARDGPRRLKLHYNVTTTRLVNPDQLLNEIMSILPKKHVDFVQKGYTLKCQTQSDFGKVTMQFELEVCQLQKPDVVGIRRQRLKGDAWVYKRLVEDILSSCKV

Row | Structure (SMILES) | inhibition
1 | Cc1c2ccc(N(C)c3ccnc(Nc4cccc(S(N)(=O)=O)c4)n3)cc2nn1C | 3.67%
2 | Cc1ccc(-c2cc3c(NC(=O)C4CC4)ncnc3o2)cc1 | 4.56%
3 | CN(C)CCNC(=O)Nc1ccc(N(C)c2ccnc(Nc3ccc(CS(C)(=O)=O)cc3)n2)cc1 | 16.1%
4 | CCS(=O)(=O)c1ccc(OC)c(Nc2ncc(-c3cccc(F)c3)o2)c1 | 15.4%
5 | CC(C)c1ccc(-c2cc(-c3c[nH]nc3-c3ccccn3)ccn2)cc1 | 3.48%
6 | c1ccc(-c2n[nH]cc2-c2ccnc(-c3ccc(OCCn4ccnc4)cc3)c2)nc1 | 27.2%
7 | COc1ccc(Nc2ncc(-c3ccccc3)o2)cc1OC | 8.76%
8 | Cc1cc(O)cc(C)c1/C=C/c1cncc(C(N)=O)c1 | 3.76%
9 | CC1=C(C(=O)Nc2ccc3[nH]nc(C)c3c2)C(c2ccc(C(F)(F)F)cc2)CC(=O)N1 (stereo not given) | 18%
10 | NS(=O)(=O)c1cccc(N/C=C2\C(=O)Nc3ccccc32)c1 | 19%
11 | Fc1ccc(Nc2nccc(-c3c(-c4ccc(C(F)(F)F)cc4)nn4ncccc34)n2)cc1F | 3.78%
12 | COc1cc2c(cc1Nc1nc(Nc3cccc(F)c3C(N)=O)c3cc[nH]c3n1)N(C(=O)CN1CCN(C(C)C)CC1)CC2 | 18.4%
13 | O=C(O[C@H]1CN[C@H](C#Cc2cc3ncnc(Nc4ccc5c(ccn5Cc5cc(F)ccc5F)c4)c3s2)C1)N1CCOCC1 | 5.23%
14 | CCN1CCC(C(=O)Nc2n[nH]c3nnc(-c4cccc(F)c4F)cc23)CC1 | -1.79%
15 | N#Cc1cccc(Nc2ncc(-c3ccccc3)o2)c1 | 2.2%
16 | CS(=O)(=O)CCNCc1ccoc1-c1ccc2ncnc(Nc3ccc(OCc4ccccc4)cc3)c2c1 | -0.61%
17 | COc1cccc(-n2ncc3c(N/N=C/c4ccc(C(=O)NCCN(C)C)cc4)ncnc32)c1 | 11.5%
18 | COc1cc(N2CCN(C(C)C)CC2)ccc1Nc1nc(Nc2cccc3ncccc23)c2cc[nH]c2n1 | 3.21%
19 | NS(=O)(=O)c1ccc(N/N=C2\C(=O)Nc3ccc(C(=O)NCc4ccncc4)cc32)cc1 | 90.6%
20 | CCn1c(-c2nonc2N)nc2cncc(C(=O)NCCNC)c21 | 61.2%
21 | COC(=O)Nc1nc2cc(Oc3ccc(NC(=O)Nc4ccccc4)cc3)ccc2[nH]1 | 2.1%
22 | COc1cc(Nc2ncc(-c3ccccc3)o2)cc(OC)c1 | 5.97%
23 | COc1ccc(-c2nn3ncccc3c2-c2ccnc(Nc3ccc(F)c(F)c3)n2)cc1 | 4.64%
24 | COc1c(C(N)=O)cc(-c2ccc(Cl)cc2)cc1-c1ccc(S(N)(=O)=O)cc1 | 14.6%
25 | CC1=C(C(=O)Nc2ccc3[nH]ncc3c2)C(c2ccc(F)cc2)N=C(c2ccc(C(F)(F)F)nc2)N1 (stereo not given) | 5.11%
26 | CN1CCN(Cc2ccc(-c3cc4ncnc(Nc5ccc(OCc6cccc(F)c6)c(Cl)c5)c4s3)o2)CC1 | 6.62% and 9.42%
27 | N#Cc1ccc2c(-c3ccnc(NC4CC4)n3)c(-c3ccc(F)cc3)nn2c1 | -2.83%
28 | CNC(=O)c1ncccc1Nc1nc(Nc2cc3c(cc2OC)CCCN3C(=O)CN(C)C)nc2[nH]ccc12 | 18.2%
29 | Nc1nccc(-c2c(-c3ccc(F)cc3)ncn2C2CCNCC2)n1 | 4.7% and 0.94%
30 | c1cnn2ncc(-c3ccnc(NCCCN4CCOCC4)n3)c2c1 | 11.9%
